D1 antagonist = antagonists of human D1 dopamine receptor; HEK293 TREx D1 cells, calcium flux, dopamine EC80; active compounds read low; activity change, negative = inhibition, % at 10 µM; 3.2% of 360,000 active; in the data active = activity change below about -30%; note: % is set by controls: 0 for no effect and ±100 for the full control effect
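Tetracycline-induced HEK293 Trex D1 cells, force-coupled to calcium, dye-loaded; compounds added and read 180 s, then EC80 dopamine added and calcium flux tracked kinetically another 180 s.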
D1 ag = human D1 receptor agonism. P21728. HEK293 T-REx D1 cells, calcium flux, agonist mode. activation, % at 2 µM. 1% of 360,000 active; in the data active = activation above about 30%; note: 0% is about no effect
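Inducible HEK293 T-REx D1 cells, force-coupled to calcium signalling, were plated at 4000 cells/well with tetracycline and held overnight at 30 C. After no-wash calcium dye loading, compound-evoked calcium rise over 180 s flagged agonists.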
DRD3 agonist = agonists of human D3 dopamine receptor | max activation, % | AID 652048 | P35462 | 0.58% of 410,000 active | D3R DiscoveRx beta-arrestin cells, luminescence, 90 min; in the data active = max activation above about 30%; note: 0% is about no effect
Target sequence (P35462 whole entry, looked up): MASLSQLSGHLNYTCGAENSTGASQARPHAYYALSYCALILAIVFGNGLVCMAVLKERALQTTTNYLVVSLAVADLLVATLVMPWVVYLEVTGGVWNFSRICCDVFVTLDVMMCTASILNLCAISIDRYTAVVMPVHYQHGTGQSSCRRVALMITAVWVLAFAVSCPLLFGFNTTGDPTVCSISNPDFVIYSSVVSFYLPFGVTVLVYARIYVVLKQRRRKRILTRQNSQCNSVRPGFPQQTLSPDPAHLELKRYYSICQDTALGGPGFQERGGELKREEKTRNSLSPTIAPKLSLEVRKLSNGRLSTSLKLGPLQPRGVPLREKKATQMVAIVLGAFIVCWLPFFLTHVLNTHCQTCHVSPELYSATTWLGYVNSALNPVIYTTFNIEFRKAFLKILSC
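Agonist-mode cell screen: cells plated at 1500/well and incubated overnight at 37 °C, then exposed to library compounds for 90 min at 37 °C. Detection reagent was added for 30–60 min at room temperature, and luminescence was read.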
D1 PAM = human D1 dopamine receptor positive modulation; HEK293 TREx D1 cells, calcium flux, dopamine EC20 potentiation; potentiation, % at 10 µM; 0.036% of 360,000 active; AID 504651; in the data active = potentiation above about 30%; note: 0% is about no effect
DRD3 antagonist = D3 dopamine receptor (human) antagonism; P35462; D3R cells, DiscoveRx beta-arrestin luminescence, antagonist mode; active compounds read low; max response, negative = inhibition, %; 2.5% of 360,000 active; in the data active = max response below about -50%; note: % is set by controls: 0 for no effect and ±100 for the full control effect
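Cells expressing the human receptor were seeded at 1500 cells/well, incubated overnight at 37 degrees C in 5% CO2, then exposed to library compounds with dopamine controls for 90 minutes at 37 degrees C before luminescent detection.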
* marks the source's active call; other numbers are inactive results; u = inconclusive; x = no result given. Rows were chosen to be rich in hits. Some 6% of all compounds tested hit in one or more screens of this group.

SMILES	D1 antagonist	D1 ag	DRD3 agonist	D1 PAM	DRD3 antagonist
Cc1ccc2c(c1)sc(C)[n+]2CCCS(=O)(=O)[O-]	-5	6	-22	-7	-86*
Cc1ccc2c(c1)CO[C@@]21O[C@H](CCO)C[C@H](O)[C@H]1O	x	x	1	x	u
CCC(=O)N1CCc2cc(S(=O)(=O)CCC(=O)Nc3ccc(Cl)c(C(F)(F)F)c3)ccc21	-2	2	5	6	x
Cc1cc(Cl)ccc1OC(C)C(=O)NCCCn1ccnc1 (configuration not stated)	-35*	7	3	-9	8
Cc1c(C(=O)Nc2ccc(F)cc2)oc2ccc(S(=O)(=O)N3CC(C)CC(C)C3)cc12 (configuration not stated)	-14	13	-4	-7	-62*
C#CC[N+](C)(C)CCCCCCCCCC	-2	0	-2	-1	1
CCOC(=O)c1sc(NC(=O)/C=C/c2cnn(CC)c2C)c(C(=O)OCC)c1C	-60*	7	36*	-4	16
CN(C)S(=O)(=O)c1ccc(Cl)c(NC(=O)COC(=O)c2cc(-c3ccccc3)nc3ccccc23)c1	25	5	36*	2	3
COc1ccc(Cn2c(C(=O)O)c(CNCc3ccc(SC)cc3)c3ccc(OC)cc32)cc1	-10	-1	-38	-6	x
C=CCNC(=O)c1cc(C(=O)C(C)c2ncc(C(F)(F)F)cc2Cl)c[nH]1 (configuration not stated)	-2	36*	2	3	6
Cc1ccc(C(=O)NCCN2C3=NC[C@H](C(C)C)N3C[C@H]2Cc2ccc(O)cc2)cc1Br	-19	-4	-44	-2	0
CCc1nc2c(OCCC3CCCCC3)cccn2c1N(C)C(=O)c1ccccc1F	x	x	-19	x	-57*
COc1ccc(CC(=O)Nc2sc3c(c2C(=O)Nc2cccc(Cl)c2)CCCCC3)cc1	8	0	7	4	x
CN(C)c1ccc(NC(=S)Nc2ccc3c(c2)c(=O)n(C)n3-c2ccc(C(C)(C)C)cc2)cc1	x	x	-17	x	-54*
CC(=O)c1sc2nc(-c3cccs3)cc(C(F)(F)F)c2c1N	5	180*	4	0	0
CC(=O)Nc1ccc([N+](=O)[O-])cn1	-11	1	-8	4	-53*
CC(=O)NCC1COc2ccccc2O1 (configuration not stated)	-11	2	3	-9	4
OCCC1CN(CCCc2ccccc2)CCN1Cc1ccc(F)cc1 (configuration not stated)	1	8	-34	0	-56*
Cc1cccc(C)c1NC(=O)CNC(=O)Cc1c[nH]c2ccccc12	-10	1	-10	0	10
Cc1ccc2scc(N3CCCCC3)c(=O)c2c1	8	0	1	0	x
O=C(CSc1nc2c(sc3ccccc32)c(=O)n1CCO)NCC1CCCO1 (configuration not stated)	-11	0	2	-2	2
COc1ccc(CNC(=O)CN2C(=O)CSc3ccc(S(=O)(=O)N4CCC(C)CC4)cc32)cc1	9	1	-14	1	x
COc1cc(CNC(C)C)c(Br)cc1OC1CCCC1	-49*	8	-5	-10	13
N#C/C(=C\c1cccnc1)C(=O)Nc1cccc(Cl)c1	-7	7	-13	-2	-10
COc1ccc(C(=O)c2cn(CC(=O)Nc3cc(C)ccc3C)c3nc(C)ccc3c2=O)cc1	1	6	-8	3	x
COc1ccc(/C=N/NC(=O)CN2CCS(=O)(=O)CC2)cc1	11	0	2	-4	-52*
O=C(NC1CCN(Cc2ccc(F)cc2)CC1)c1ccccc1	-3	1	-49	-5	-72*
CC1(C)Cc2cccc(OCC(=O)NCc3ccccc3F)c2O1	-35*	3	-4	0	5
CCN(c1ccccc1)S(=O)(=O)c1cccc(C(=O)NCC(c2ccco2)N2CCCC2)c1 (configuration not stated)	0	11	-9	9	-58*
CCOc1ccc(C2C=C(c3ccccc3)Nc3nnnn32)cc1 (configuration not stated)	-10	4	1	-5	-4

High-throughput results from PubChem BioAssay.
